Reference: PMC5540273 (PLoS ONE, 2017)

Columns and labels:
Details in all cases: concentration: 1 μM, replicates: in singlicate; n = 1
ROCK1 = tested on: ROCK1
ROCK2 = tested on: ROCK2
ROS1 = tested on: ROS1
[1] = tested on: RPS6KA4(Kin.Dom.1-N-terminal)
[2] = tested on: RPS6KA4(Kin.Dom.2-C-terminal)
[3] = tested on: RPS6KA5(Kin.Dom.1-N-terminal)
[4] = tested on: RPS6KA5(Kin.Dom.2-C-terminal)
[5] = tested on: T1, RSK1(Kin.Dom.1-N-terminal)
T1 construct: gene RPS6KA1

[6] = tested on: T2, RSK1(Kin.Dom.2-C-terminal)
T2 construct: gene RPS6KA1

[7] = tested on: T3, RSK2(Kin.Dom.1-N-terminal)
T3 construct: gene RPS6KA3
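Further: KINOMEscan kinase panel screen.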

Row | Structure (SMILES) | %Inh (ROCK1) | %Inh (ROCK2) | %Inh (ROS1) | %Inh [1] | %Inh [2] | %Inh [3] | %Inh [4] | %Inh [5] | %Inh [6] | %Inh [7]
1 | COc1cccc(NC(=O)NC2CCN(c3ccnc(Nc4ccc(F)cc4)n3)C2)c1 (centres unmarked) [GSK1379721] | 0% | 5% | 0% | 0% | 0% | 0% | 12% | 15% | 25% | 4%
2 | Cc1cc(NCC(c2ccccc2)c2ccccc2)nc(NCc2ccc(C(F)(F)F)cc2)n1 [GW497681] | 0% | 23% | 0% | 0% | 0% | 0% | 1% | 0% | 6% | 0%
3 | Cc1csc(-c2nc(Nc3ccncc3)c3ccccc3n2)n1 [GW869640] | 65% | 18% | 22% | 52% | 17% | 13% | 16% | 0% | 22% | 42%
4 | Fc1cccc(COc2nnc(-c3ccc4c(c3)CCO4)o2)c1 | 0% | 0% | 0% | 0% | 30% | 0% | 9% | 0% | 43% | 0%
5 | COc1cc2nccc(Nc3ccc(NC(=O)c4ccc(C)cc4)c(O)c3)c2cc1OC.Cl [GW440132] | 0% | 4% | 47% | 11% | 0% | 18% | 0% | 9% | 0% | 7%
6 | O=C(Nc1ccc2c(c1)OCO2)NC1CCN(c2ccnc(Nc3ccc(F)cc3)n2)C1 (centres unmarked) [GSK1379724] | 6% | 3% | 0% | 0% | 0% | 11% | 0% | 11% | 0% | 12%
7 | CCCc1ccc(S(=O)(=O)NC2CCN(c3ccnc(Nc4ccc(F)cc4)n3)C2)cc1 (centres unmarked) [GSK1379715] | 11% | 0% | 0% | 0% | 0% | 0% | 0% | 7% | 0% | 8%
8 | Cc1ccccc1-n1cnc2c(N)ncnc21 [SKF-97510] | 0% | 0% | 0% | 0% | 0% | 0% | 0% | 18% | 93% | 0%
9 | C[C@@H]1CCCCN1c1cc(-c2ccc3c(N)n[nH]c3c2)nc(N)n1 [GSK2258759] | 0% | 0% | 5% | 4% | 0% | 14% | 10% | 5% | 14% | 0%
10 | Fc1cc(Cl)ccc1Nc1ccnc2cc(-c3ccc(CN4CCCCC4)o3)ccc12 [GW560116] | 31% | 24% | 2% | 0% | 0% | 0% | 8% | 0% | 26% | 0%
11 | COc1cc2ncnc(Nc3ccc4nc(-c5ccccc5)[nH]c4c3)c2cc1OC.Cl [GW282450] | 18% | 30% | 47% | 6% | 0% | 11% | 3% | 0% | 0% | 0%
12 | O=C(O)COc1ncnc2cc(-c3ccc4[nH]ncc4c3)sc12 | 27% | 61% | 3% | 15% | 17% | 0% | 0% | 21% | 34% | 13%
13 | O=C1NC(=O)C(N2CCc3ccccc32)=C1c1ccccc1Cl [SB-373598] | 4% | 0% | 22% | 41% | 0% | 7% | 10% | 0% | 14% | 65%
14 | COC(=O)c1c(-c2ccccc2)c2cc(C(=O)O)ccc2c(=O)n1Cc1ccccc1 | 10% | 0% | 0% | 0% | 6% | 11% | 0% | 0% | 18% | 0%
15 | CCn1c(-c2cccnc2O)nc2cnccc21 [SB-736715] | 11% | 0% | 0% | 0% | 0% | 0% | 0% | 0% | 0% | 4%
16 | Cc1c(O)cccc1Nc1ccnc2ccc(C(F)(F)F)cc12.Cl [GW466413] | 10% | 20% | 3% | 17% | 0% | 32% | 0% | 0% | 2% | 0%
17 | COc1ccc2nc(-c3cccc(C)n3)nc(Nc3ccncc3)c2c1 [GSK204919] | 13% | 5% | 4% | 12% | 0% | 25% | 0% | 2% | 7% | 0%
